Shown is part of a subset that was picked to be rich in hits.
Dicer inh – blocks human Dicer maturation of pre-miR-21. Q9UPY3. cat-ELCCA pre-miR-21 Dicer processing, chemiluminescence; hits give high values. z-score at 25 µM. actives 6% (n = 47,000). AID 1347074; in the data active means z-score above about 3, passing the limit was not always enough;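 further: higher signal means more uncleaved substrate so more Dicer inhibition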
Target sequence (Q9UPY3 whole entry, looked up): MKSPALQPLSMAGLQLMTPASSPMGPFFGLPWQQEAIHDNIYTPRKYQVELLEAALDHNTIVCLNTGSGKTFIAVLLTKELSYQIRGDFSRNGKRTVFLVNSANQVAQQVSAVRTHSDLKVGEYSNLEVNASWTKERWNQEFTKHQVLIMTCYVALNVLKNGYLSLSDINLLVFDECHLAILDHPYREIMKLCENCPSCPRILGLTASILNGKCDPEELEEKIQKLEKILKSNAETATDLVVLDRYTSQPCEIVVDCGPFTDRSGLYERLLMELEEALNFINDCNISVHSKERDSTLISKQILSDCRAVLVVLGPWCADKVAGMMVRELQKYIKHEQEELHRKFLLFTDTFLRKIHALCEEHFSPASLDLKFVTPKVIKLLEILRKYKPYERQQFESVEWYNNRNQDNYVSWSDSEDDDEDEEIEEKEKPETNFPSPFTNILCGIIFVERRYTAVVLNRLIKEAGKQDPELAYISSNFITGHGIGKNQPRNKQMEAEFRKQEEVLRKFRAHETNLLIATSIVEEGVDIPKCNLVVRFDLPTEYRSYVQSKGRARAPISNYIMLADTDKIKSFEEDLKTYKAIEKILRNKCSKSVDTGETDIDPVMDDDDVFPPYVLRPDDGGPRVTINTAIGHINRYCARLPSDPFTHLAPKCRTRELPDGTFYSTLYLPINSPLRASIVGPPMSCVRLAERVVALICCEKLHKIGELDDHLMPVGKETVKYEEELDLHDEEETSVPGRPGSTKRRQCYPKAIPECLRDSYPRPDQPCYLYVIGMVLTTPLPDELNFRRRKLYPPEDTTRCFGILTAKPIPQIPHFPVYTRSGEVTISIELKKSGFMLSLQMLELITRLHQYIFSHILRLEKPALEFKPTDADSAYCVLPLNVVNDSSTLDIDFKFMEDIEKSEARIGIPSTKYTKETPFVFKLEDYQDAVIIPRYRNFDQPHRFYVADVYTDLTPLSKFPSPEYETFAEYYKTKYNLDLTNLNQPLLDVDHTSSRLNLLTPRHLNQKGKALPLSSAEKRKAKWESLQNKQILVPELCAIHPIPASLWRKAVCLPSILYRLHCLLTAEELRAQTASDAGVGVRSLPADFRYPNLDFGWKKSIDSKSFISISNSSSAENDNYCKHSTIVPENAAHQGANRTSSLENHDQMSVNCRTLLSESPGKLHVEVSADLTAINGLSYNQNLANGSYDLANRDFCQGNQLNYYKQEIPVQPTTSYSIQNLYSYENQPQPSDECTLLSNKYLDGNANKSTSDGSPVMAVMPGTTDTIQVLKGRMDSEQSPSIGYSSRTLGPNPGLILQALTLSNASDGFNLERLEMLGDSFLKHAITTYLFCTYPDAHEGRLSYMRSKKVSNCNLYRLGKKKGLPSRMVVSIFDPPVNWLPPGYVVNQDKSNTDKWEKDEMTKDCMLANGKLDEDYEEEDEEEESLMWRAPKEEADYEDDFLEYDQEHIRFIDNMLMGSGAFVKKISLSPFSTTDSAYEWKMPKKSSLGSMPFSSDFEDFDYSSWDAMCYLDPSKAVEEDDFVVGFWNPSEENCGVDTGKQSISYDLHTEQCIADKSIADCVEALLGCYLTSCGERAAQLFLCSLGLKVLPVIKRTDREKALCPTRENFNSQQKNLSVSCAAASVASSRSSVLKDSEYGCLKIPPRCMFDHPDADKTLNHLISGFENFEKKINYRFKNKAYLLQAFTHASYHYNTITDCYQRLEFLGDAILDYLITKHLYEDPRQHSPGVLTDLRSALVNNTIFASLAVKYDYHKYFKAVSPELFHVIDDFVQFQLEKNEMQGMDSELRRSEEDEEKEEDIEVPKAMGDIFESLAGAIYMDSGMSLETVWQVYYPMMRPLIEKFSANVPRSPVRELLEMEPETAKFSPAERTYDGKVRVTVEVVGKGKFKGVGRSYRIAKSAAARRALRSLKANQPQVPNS
Numbers stand for hits; n = inactive.

SMILES	Dicer inh
O=[N+]([O-])c1cnc(Sc2n[nH]c(-c3ccccc3)n2)s1	n
S=C(N/N=C/C=C/c1ccccc1)NC1CC2CC1C1C=CCC21 (centres undefined)	n
O=C1CC(c2ccco2)CC2=C1C(c1ccccc1O)n1c(nc3ccccc31)N2 (centres undefined)	n
CC(C)S(=O)(=O)c1csc(NC(=O)Nc2ccc(C(F)(F)F)cc2)c1	n
Cc1ccc2cccc(OS(=O)(=O)c3cc([N+](=O)[O-])ccc3C)c2n1	n
COc1ccc(-c2nnc(N3CCOCC3)c3ccccc23)cc1	n
CCCCOc1ccc(C2c3c(oc4ccccc4c3=O)C(=O)N2c2ccccn2)cc1 (centres undefined)	n
CC(=O)NC1=NC(=O)/C(=C\c2cccs2)N1C	n
CCN1C(=O)C2(/C(=C(/O)c3ccc(OC)c(C)c3)C(=O)C(=O)N2CCCN(C)C)c2ccccc21 (centres undefined)	n
CCCc1c(Cc2c(F)cccc2Cl)c(=O)oc2cc(OC(=O)COC)ccc12	4.4
O=c1cc(-c2cc(Br)cc3c2OCOC3)oc2ccccc12	3.5
COC(=O)CSC1=C(C#N)C(c2ccccc2Cl)CC(=O)N1 (centres undefined)	n
O=C(NNC(=S)Nc1cc(Cl)ccc1Cl)C(O)(c1ccccc1)c1ccccc1	n
Nc1c(-c2n[nH]c(=S)n2Cc2ccccc2)oc2nc(-c3ccc(Cl)cc3)cc(-c3ccccc3)c12	n
CCOc1ccc(C2c3c(oc4ccc(F)cc4c3=O)C(=O)N2CC2CCCO2)cc1 (centres undefined)	n
CCOC(=O)c1sc(SCc2ccccc2)c2c1CC(c1ccc(C)cc1)CC2O (centres undefined)	n
CCc1ccc(S(=O)(=O)N2CCN(Cc3ccc4c(c3)OCO4)CC2)cc1	n
O=C(CSc1nc2ccccc2nc1N1CCCC1)N1CCN(c2ccc(F)cc2)CC1	n
O=C(c1nc2nc(-c3ccccc3)cc(C(F)(F)F)n2n1)N1CCOCC1	n
Nc1ccc2nc(SCc3ccc(Cl)cc3)sc2c1	3.9
CCOC(=O)N1CCc2c(sc(NC(=O)CN3CCc4ccccc43)c2C#N)C1	5.3
CCOc1ccc(-c2nc(-c3ccc(C)cc3)no2)cc1OCC	n
O=C(NCc1ccc(S(=O)(=O)NCCc2ccccc2)s1)c1ccccc1	n
COc1ccc(S(=O)(=O)Nc2nnc(C(C)C)s2)cc1	n
O=C1C2C3c4ccccc4C(c4ccccc43)C2C(=O)N1CCO (centres undefined)	4.64
SMILES	Dicer inh
C#C[C@]1(O)CCC2C3CCc4cc(Oc5ccc([N+](=O)[O-])cc5)ccc4C3CCC21C (some centres undefined)	n
COc1ccc(COC(=O)C2=C(C)NC3=C(C(=O)CC(C)(C)C3)C2c2cccs2)cc1 (centres undefined)	n
O=[N+]([O-])/C=C/c1c(-c2ccc3ccccc3c2)[nH]c2ccccc12	n
CCOC(=O)Oc1ccc2c(=O)c(Oc3ccccc3Br)coc2c1	n
CN(n1cnc2ccccc2c1=O)S(C)(=O)=O	3.02
CC1CC(=O)N(C)c2ccccc2S1(=O)=O (centres undefined)	4
COc1ccc(N2C(=O)CC(Sc3nc(C)c4ccccc4n3)C2=O)cc1 (centres undefined)	n
COc1ccc2nc3c(cc2c1)c(=O)n(C)c1c3c(=O)n(C)c(=O)n1C	n
O=C(Oc1cccc(Br)c1)c1ccco1	n
COc1ccc(/C(O)=C2\C(=O)C(=O)N(c3nnc(C)s3)C2c2ccc(Br)cc2)cc1 (centres undefined)	n
O=C1CS/C(=N\N=C\c2ccccc2Cl)N1c1cc(C(F)(F)F)ccc1Cl	n
O=C(O)Cn1cnc2sc(-c3ccccc3)cc2c1=O	n
COc1ccc(OC)c(S(=O)(=O)NC(=NCC(C)C)SC)c1	n
Nc1cc(=O)[nH]c2nnc(SCc3cccc(Oc4ccccc4)c3)n12	n
S=C(N/N=C/c1[nH]ncc1Br)Nc1ccccc1	4.15
Cc1cc(N=CN(C)C)cc(Cl)c1OS(=O)(=O)c1cc(Cl)cc(Cl)c1	n
COc1ccc2c(c1)CCCN2C(=O)c1c(-c2c(Cl)cccc2Cl)noc1C	n
O=C(Nc1ccc2ccccc2n1)c1cccs1	n
COc1cccc(C2c3c(oc4ccccc4c3=O)C(=O)N2c2ccccn2)c1 (centres undefined)	n
FC(F)(F)c1cc(-c2cccs2)nc2cc(-c3ccco3)nn12	3.5
Cc1nc2ccc(Br)cc2c(C(=O)O)c1I	n
CC1(C)CC(=O)C=C(SCc2cccc(Cl)c2)S1	4.5
COc1ccc(-c2ccc(C#N)c(=O)[nH]2)cc1	n
CC(=O)/C(=C\N=S(C)(=O)c1ccccc1)S(=O)(=O)c1ccc(Cl)cc1 (centres undefined)	n
Cn1c(SCc2cc(=O)oc3cc(O)ccc23)nnc1C(F)(F)F	n
SMILES	Dicer inh
Cc1ccc(S(=O)(=O)/C(C#N)=N/O)cc1	n
Cc1ccccc1C(Nc1ccccn1)c1ccc2cccnc2c1O (centres undefined)	5.7
N#CC(c1cccc(C(F)(F)F)c1)c1cccc(C(F)(F)F)c1	n
FC(F)(F)c1cccc(-c2n[nH]c(=S)n2-c2ccccc2)c1	n
Nc1cccc(C(=O)CC2(O)C(=O)Nc3ccc(Cl)cc32)c1 (centres undefined)	11.8
Cc1c(NC(=O)CCCC(=O)O)c(=O)n(-c2ccccc2)n1C	n
Cc1c(/C=N/O)c(=O)n(-c2ccccc2)n1C	n
COc1ccc(NC(=S)NC(=O)c2ccccc2)c([N+](=O)[O-])c1	n
CCOC(=O)c1sc(-c2ccccc2)nc1CSc1nnc(SCC2CC2)s1	n
N#Cc1cccc2c(Oc3ccccc3)cc(C(F)(F)F)nc12	n
c1ccc(CN2CN(c3nccs3)CN(c3nccs3)C2)cc1	n
COC(=O)c1c(C)[nH]c(C)c1-c1ccn[nH]1	n
N#C/C(=C\c1c(O)ccc2ccccc12)C(N)=O	n
CCOC(=O)c1cnc2c(-c3ccccc3)c(C(F)(F)F)sc2c1N1CCOCC1	n
O=S(=O)(NNc1ncccc1-n1cccc1)c1ccc(Cl)c(Cl)c1	n
Cc1cc(C)c2ccc(C3C(=O)c4ccc(O)cc4C3=O)nc2c1 (centres undefined)	3.13
O=C1c2cccc3cccc(c23)C(=O)N1CCNCCN1C(=O)c2cccc3cccc(c23)C1=O	n
Nc1cc(N)nc(SCCC(=O)O)n1	3.3
O=C1CC(c2ccccc2)CC(=O)N1c1ccccc1	n
Cc1nn(-c2ccccc2)c2[nH]c3ccccc3c(=O)c12	n
CCCCN1Cc2c(n(CC(=O)c3ccccc3)c3cc(-c4ccccc4)nn3c2=O)C1=O	3.1
Cc1[nH]c2ccccc2c1C(=O)CN1CCN(Cc2ccc3c(c2)OCO3)CC1	3.3
N#Cc1c(OCC(F)(F)F)ccc(S(=O)(=O)Oc2ccc([N+](=O)[O-])cc2)c1OCC(F)(F)F	n
COc1ccc(C2CC(c3ccc(C(C)C)cc3)n3nc(N)nc3N2)cc1 (centres undefined)	n
